Among all 160,000 compounds or so, about 240 (0.15%) were called active. Shown is part of a subset that was picked to be rich in actives. Values without a mark were called inactive. No stated cut-off is given here; in the data, active means inhibition above about 40%; inactive means the rest.
Target: Cyclic GMP-AMP synthase (Mus musculus) (UniProt Q8C6L5)
Assay: cyclic GMP-AMP synthase inhibitors, mouse, primary biochemical chemiluminescence (AID 1259399);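 further: 0% = negative control wells and 100% = reference inhibitor with no enzyme activity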
Conditions: recombinant cGAS, Kinase-Glo ATP depletion luminescence; at 12.5 µM; stronger effect = higher value

Chain of Cyclic GMP-AMP synthase (Mus musculus) (Q8C6L5 whole entry, looked up): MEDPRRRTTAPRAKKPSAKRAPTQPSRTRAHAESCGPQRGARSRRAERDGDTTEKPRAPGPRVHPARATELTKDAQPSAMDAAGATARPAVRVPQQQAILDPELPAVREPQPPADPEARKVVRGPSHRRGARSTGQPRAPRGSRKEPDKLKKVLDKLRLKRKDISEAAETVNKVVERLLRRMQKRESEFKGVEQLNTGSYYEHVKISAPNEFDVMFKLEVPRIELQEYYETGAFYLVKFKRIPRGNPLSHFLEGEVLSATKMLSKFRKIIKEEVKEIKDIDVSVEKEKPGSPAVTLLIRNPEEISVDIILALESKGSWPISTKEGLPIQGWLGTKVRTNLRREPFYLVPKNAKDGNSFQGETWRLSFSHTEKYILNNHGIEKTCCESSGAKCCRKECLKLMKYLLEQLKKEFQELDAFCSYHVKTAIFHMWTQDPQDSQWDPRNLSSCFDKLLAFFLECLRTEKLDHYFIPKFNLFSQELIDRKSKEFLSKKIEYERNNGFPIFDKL

Point of comparison: Cc1nc(SCC(=O)c2ccc(Cl)cc2)c(C#N)c(C)c1C, inhibition -5.06%. Against it:
- COc1ccc(-c2cc(NC(=O)c3cc(F)cc(C(F)(F)F)c3)n(-c3ccc(C)cc3)n2)cc1 — higher, -4.28%
- COc1ccc(C(C)=O)cc1COc1ccc(C#N)cc1 — lower, -12.7%
- COc1ccc(CCOc2nc(-c3ccc(OC)cc3)n(-c3ccc(NC(=O)Nc4ccccc4C)cc3)n2)cc1 — lower, -6.37%
- CC(Oc1ccccc1C(N)=O)c1ccccc1Cl (stereo not given) — higher, -1.52%
- CCN1C(=O)N(C2Cc3ccccc3C2)C(=O)C12CCN(Cc1cccc3ncccc13)CC2 — lower, -16.7%
- O=C(Nc1ccc2c(c1)OCO2)c1cc2nc(-c3ccc(F)cc3)cc(C(F)(F)F)n2n1 — lower, -6.41%
- COc1ccc(C=C2SC(=S)NC2=O)cc1OC — higher, 28%
- CCn1nccc1NC(=O)C1(C)CCN1C(=O)c1sccc1C (stereo not given) — higher, -3.99%
- CCOCCCn1c(SCc2cc(F)ccc2C)nc2cc(S(=O)(=O)N3CCCC(C)C3)ccc21 (stereo not given) — lower, -6.92%
- Cc1ccc(OC2(C(=O)N(C)Cc3cc(C4CC4)n[nH]3)CCNCC2)cc1 — higher, -3.33%
- CCOc1ccc(/C=C2/SC(=S)N(CC(=O)O)C2=O)cc1 — lower, -7.17%
- O=C(O)CN1C(=O)/C(=C\c2cccc(Cl)c2Cl)SC1=S — higher, 6.94%
- Cc1ccc2nc(-c3ccc([N+](=O)[O-])cc3)nc(-c3ccccc3)c2c1 — lower, -7.39%
- COc1cccc(CNC(=O)Cn2c3ccc(F)cc3c3ncn(Cc4ccccc4)c(=O)c32)c1 — lower, -6.62%
- CC(=O)Nc1ccc(Nc2cc(N3CCCCC3)c3nonc3c2[N+](=O)[O-])cc1 — lower, -7.72%
- C=CC[C@@H]1CC=C[C@@H](C)N1Cc1nc(-c2ccc(C)o2)oc1C — higher, 0.508%
- COC(=O)c1ccccc1NC(=O)N1CCc2ccccc2C1c1ccc(F)cc1 (stereo not given) — lower, -8.08%
- Cc1cc(=O)[nH]c(SCc2cc(-c3ccco3)on2)c1C#N — higher, 9.2%
- N#CC1C(=N)SC(=N)C(C#N)C1c1ccco1 (stereo not given) — higher, 36.2%
- COc1ccc(-n2ccnc(SCc3ccc(C)cc3)c2=O)cc1Cl — lower, -6.1%
- Cc1ccc(-c2nc3cc(C)ccn3c2NC(=O)CC(C)C)cc1 — lower, -7.17%
- Cn1c(=O)[nH]c(=O)c2c1nc(N1CCN(Cc3ccccc3F)CC1)n2Cc1ccccc1 — higher, -1.19%
- COc1ccc(C23CC4CC(CC(C(=O)NC5CC5)(C4)C2)C3)cc1 — lower, -7.85%
- Cc1oc(-c2ccc(C(F)(F)F)cc2)nc1CN(C)CC1COc2ccccc2O1 (stereo not given) — higher, -4.73%
- O=C(N1CCC(n2cnc3ccccc32)CC1)C1(c2ccccc2)CC1 — lower, -5.7%
- COc1ccc(CCN(Cc2ccc(C)o2)C(=O)CN(CCN2CCCC2)C(=O)c2ccccc2C)cc1OC — higher, -4.1%
- CNC(=O)CN(Cc1cccc(Br)c1)C1CC1 — lower, -8.9%
- CC(=O)N(CCN(C)C)c1nc2cc3c(cc2s1)OCO3 — higher, 1.62%
- O=C(c1ccccc1)N1CCN2C[C@@H](c3ccccc3)[C@H](CO)[C@H]2C1 — higher, -4.18%
- Cc1ccccc1-n1cc(CN(C)C(=O)c2cn(Cc3cccc4ccccc34)nn2)cn1 — lower, -7.32%
- COc1cccc(C(=O)N(Cc2cccc(OS(=O)(=O)c3ccc(F)cc3)c2)Cc2ccco2)c1 — higher, -0.277%
- CC1C(=O)N(c2ccc3c(c2)OCO3)CCN1C(=O)c1ccccc1Cl (stereo not given) — higher, 0.748%
- COc1ccccc1C(=O)N1CCN(c2ccc(F)cc2)C(=O)C1C (stereo not given) — higher, -4.08%
- OC(COCc1ccccc1)CN(Cc1ccc(F)cc1)CC1CC(c2ccc3c(c2)OCO3)=NO1 (stereo not given) — higher, -4.2%
- CCc1nc2c(OCCOc3ccc(F)cc3)cccn2c1N(C)C(C)=O — higher, -2.77%

For O=C(O)CN1C(=O)/C(=C\c2ccc(F)c(Br)c2)SC1=S, the inhibition was 49.9% (active).
For Cc1cc(=O)[nH]c(SCC(N)=O)c1C#N, the inhibition was 71.9% (active).
N#CC1C(=N)SC(=N)C(C#N)C1c1cccc(O)c1 (stereo not given) was tested, and the inhibition was 57.5% (active).
COc1ccccc1C(=O)N1CCN(c2cccc(Cl)c2C)C(=O)C1C (stereo not given) was tested, and the inhibition was 51.1% (active).
